Consider 27 compounds from PubChem BioAssay (NCATS).

Structures are written as SMILES. Records with an inconclusive call do not appear. Active and inactive are the calls of the source. Calls come from the whole dose curve; as a rule, active = well fitted curve in the direction sought with a large enough effect; inconclusive = small, poorly fitted or top-dose-only effect, or another doubt; inactive = no such curve, though single readings can be large; an effect the other way counts as inactive or inconclusive.

A short description of assay [1]: HepG2 cells viability qHTS for Zika virus inhibitors (AID 1347168). The method in brief:
(§1)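 Compounds were tested in concentration series on cells grown in DMEM containing 4% FBS. After 24 to 48 hours, cellular ATP was measured by luminescence with CellTiter Glo.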

Assay [2] is described as follows: Tertiary RLuc qRT-PCR qHTS assay for Zika virus inhibitors (AID 1347169). Note: nearly all actives have a fitted effect of over 55% in size. Note: potency is the fitted concentration of half-maximal effect. The method in brief:
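Inhibition of ZIKV-RLuc replication in Vero cells, read as Renilla luminescence 1-1.5 hrs after live-cell substrate addition, following 48-72 hrs infection at MOI 1-2 in presence of compound.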

A short description of assay [3]: Vero cells viability qHTS for Zika virus inhibitors (AID 1347167). The method in brief:
as §1

The nature of assay [4]: OV-KATE Cancer Cell Toxicity qHTS against the NCATS CANVASS Library (AID 1347345). Note: potency is the fitted concentration of half-maximal effect. The note with it: OV-KATE cells viability, CellTiter-Glo luminescence, 72 h. The text has this:
Natural products and their derivatives continue to be wellsprings of nascent therapeutic potential. However, many laboratories have limited resources for biological evaluation, leaving their previously isolated or synthesized compounds largely or completely untested. To address this issue, the Canvass library of natural products was assembled (https://tripod.nih.gov/canvass), in collaboration with academic and industry researchers, for quantitative high-throughput screening (qHTS) across a diverse set of cell-based and biochemical assays. The pure (>85% purity by liquid chromatography/mass spectrometry [LC/MS]) Canvass library of 346 natural products were submitted by 45 academic laboratories and companies around the world. […] The library was formatted into 1536-well plates and evaluated in 50 qHTS (in an 11-pnt concentration series) bioassays with broad scope of disease-relevant mechanisms. The resulting data set from 50 different assays was then systematically analyzed to identify overall trends and specific natural products with interesting biological activities. […]
Cancer Cell Toxicity protocol for cell lines COV-362, OV-KATE, OV-SAHO, UWB1.289, UWB1.289-WTBRCA1, HEK-293, HPAF-II, Panc-1005, SW1088, or U-118MG. […] Luminescence signal was acquired via the ViewLux plate reader (PerkinElmer) using a clear filter, 2 second exposure and 2x binning settings.

A short description of assay [5]: HPAF-II Cancer Cell Toxicity qHTS against the NCATS CANVASS Library (AID 1347346). Note: potency is the fitted concentration of half-maximal effect; nearly all actives have a fitted effect of over 55% in size. Conditions: HPAF-II viability, CellTiter-Glo ATP luminescence, 72 h. The method in brief:
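Luminescence from CellTiter-Glo, added after 72 h compound exposure and a 15 min room-temperature incubation, served as the viability readout. HPAF-II cells (1000/well) received an 11-point concentration series.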

Assay [6] is described as follows: UWB1.289 Cancer Cell Toxicity qHTS against the NCATS CANVASS Library (AID 1347347). Note: potency is the fitted concentration of half-maximal effect; nearly all actives have a fitted effect of over 60% in size. Conditions: UWB1.289 viability, CellTiter-Glo luminescence, 72 h. A digest of the protocol: (§2)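 ATP content after 72 h treatment, detected by CellTiter-Glo luminescence (15min room-temperature development), reflects cell viability. Wells contained 1000 cells and received compounds at 11 concentrations.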

A short description of assay [7]: OV-SAHO Cancer Cell Toxicity qHTS against the NCATS CANVASS Library (AID 1347348). Note: potency is the fitted concentration of half-maximal effect; nearly all actives have a fitted effect of over 55% in size. The note with it: OV-SAHO viability, CellTiter-Glo luminescence, 72 h. A digest of the protocol:
as §2

Assay [8] can be described thus: Panc-1005 Cancer Cell Toxicity qHTS against the NCATS CANVASS Library (AID 1347349). Note: potency is the fitted concentration of half-maximal effect; nearly all actives have a fitted effect of over 60% in size. Conditions: Panc-1005 viability, CellTiter-Glo luminescence, 72 h. A digest of the protocol:
as §2

Assay [9] is described as follows: U-118MG Cancer Cell Toxicity qHTS against the NCATS CANVASS Library (AID 1347351). Note: potency is the fitted concentration of half-maximal effect. Conditions: U-118MG viability, CellTiter-Glo luminescence, 72 h. The method in brief:
as §2

Assay [10] in a line: COV-362 Cancer Cell Toxicity qHTS against the NCATS CANVASS Library (AID 1347352). Note: potency is the fitted concentration of half-maximal effect. The note with it: COV-362 viability, CellTiter-Glo luminescence, 72 h. The method in brief: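 Luminescent ATP read-out (CellTiter-Glo, 15min at room temperature) measures survival after cells face an 11-point compound series for 72 hours at 37 degrees C/5% CO2.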

In the case of `O=C(O)/C=C/c1ccc(-c2ccc(O)c(C34CC5CC(CC(C5)C3)C4)c2)cc1`, in [1], the outcome was inactive. In assay [2], the Potency is 0.415 µM (active).

On to `COc1ccc(C(=O)n2c(C)c(Cc3cccc(O[C@@H](C)C(=O)O)c3)c3cc(OC(F)(F)F)ccc32)cc1`, for which the compound was classed as inactive in assay [3] and in [1].

Take `CC1(C)CC2=C3C=CC4C5(C)CCC(O)C(C)(C)C5CCC4(C)C3(C)CCC2(C)C(O)C1` (stereo not given): the result in assay [3] and in assay [1] was inactive.

For `CC(C)c1cccc2c(-c3ccccc3)cc(-c3ccc(-c4ccc(C(=O)O)cc4)[nH]3)nc12`, the call in assay [3] and in assay [1] was inactive.

As to `CC1(C)CC[C@]2(C(=O)O)CC[C@]3(C)C(=CCC4[C@@]5(C)C[C@@H](O)[C@H](O)C(C)(C)C5CC[C@]43C)C2C1` (stereo not given in full), the compound was called inactive in [3] and in assay [1]. Moreover, the Potency in [2] is 9.06 µM (active).

Turning to `C=C1C(=O)O[C@H]2[C@H]1CC/C(C)=C/CC[C@@]1(C)O[C@@H]21`, the Potency was 6.66 µM (active) in [4]; 21.1 µM (active) in assay [5]; 11.8 µM (active) in assay [6]; 7.47 µM (active) in assay [7]; 6.68 µM (active) in assay [8]; 6.68 µM (active) in assay [9]. Also, the Potency in assay [10] was 18.8 µM (active).

Regarding `CC(C)(C)Nc1nc2cc(Cl)c(Cl)cc2nc1S(C)(=O)=O`, the Potency in assay [2] is 10.4 µM (active).

Consider `OC/C=C/C=C/[C@H]1Cc2cc(O)cc(O)c2O1`, for which the Potency result in [2] is “inactive”.

`CC1=C(C(=O)OCc2ccccc2)C(c2ccc(-c3ccccc3)cc2)NC(=O)N1CCCCCC(=O)O` (stereo not given): the result in assay [3] and in assay [1] was inactive. Further, the Potency in [2] was 23.4 µM (active).

As to `COc1ccc(Cl)c(Nc2nc3ccccc3nc2NS(=O)(=O)c2cccc(NC(=O)C(C)(C)N)c2)c1`, the call in assay [3] and in assay [1] was inactive. For the same compound, the Potency in assay [2] was 14.7 µM (active).

In the case of `C=C[C@H]1[C@H](O[C@@H]2O[C@H](CO)[C@@H](O)[C@H](O)[C@H]2O)OC=C(C(=O)OC)[C@H]1CCOC(=O)c1cc(O)c(O)c(O)c1`, the outcome in assay [3] and in [1] was inactive. Also, in assay [2], the Potency entry is “inactive”.

In the case of `O=C(O)Cc1ccc2oc(-c3ccc(NC(=O)/C=C/c4ccc(Br)cc4)c(F)c3)nc2c1`, the compound was called inactive in assay [3] and in [1]. In addition, the Potency entry in [2] is “inactive”.

`O=S(=O)(c1ccccc1)c1cnc2c(N3CCNCC3)cccc2c1`: the Potency entry in assay [2] is “inactive”.

For the compound `O=C(Nc1ccc(S(=O)(=O)Nc2nccs2)cc1)C(c1ccccc1)c1ccccc1`, the call in assay [3] and in assay [1] was inactive. Further, in assay [2], the Potency is 20.8 µM (active).

For the compound `C=C1C(=O)O[C@H]2C1[C@H](OC(=O)/C(=C/CO)COC(=O)/C(C)=C/CO)CC(=C)[C@@H]1CC(=O)[C@@H](C)[C@@H]12` (stereo not given in full), the Potency result in assay [2] was “inactive”.

For `CC1(C)CCC(C)(C)c2cc(C3(c4ccc(C(=O)O)cc4)OCCO3)ccc21`, the call in [3] and in [1] was inactive.

Consider `Nc1ncnc2c([C@@H]3N[C@H](CO)[C@@H](O)[C@H]3O)c[nH]c12`, for which the result in [3] and in assay [1] was inactive.

On to `CCCCCCOc1cc2c(cc1N(C)c1ncc(C(=O)O)cn1)C(C)(C)CCC2(C)C`, for which the call in [3] and in assay [1] was inactive. The Potency in [2] was 20.8 µM (active).

For `CC(C)CC(=O)OC1OC=C(CO[C@@H]2O[C@H](CO)[C@@H](O)[C@H](O)[C@H]2O)C2CC(O)C(O)(CO)C12` (stereo not given in full), the Potency entry in [2] was “inactive”.

`CCc1c(-c2ccccc2)c(-c2ccccc2)nn1-c1ccccc1-c1cccc(OCC(=O)O)c1`: the result in assay [3] and in [1] was inactive.

On to `O=C(N/N=C/c1ccc(O)c(O)c1)c1cc2ccccc2cc1O`, for which the call in assay [3] and in assay [1] was inactive. In assay [2], the Potency is 6.18 µM (active).

As to `O=C1OCc2cc3cccc(O[C@@H]4O[C@H](CO)[C@@H](O)[C@H](O)[C@H]4O)c3c(O)c21`, the Potency result in assay [2] is “inactive”.

With `Cc1cc(=O)oc2c(C=O)c(O)ccc12`, the Potency result in assay [2] is “inactive”.

Turning to `O=[N+]([O-])c1cccc2[nH]c(CNc3nc(N4CCOCC4)nc4c3ncn4-c3ccsc3)nc12`, the Potency in [2] is 0.117 µM (active).

Take `C=CC/C=C\C/C=C\CCCCCCCc1cccc(O)c1C(=O)O`: the call in assay [3] and in assay [1] was inactive. Besides, in [2], the Potency result was “inactive”.

For the compound `COc1cc(Nc2nc3ccccc3nc2NS(=O)(=O)c2ccc(NC(=O)c3ccc(OC)c(C)c3)cc2)cc(OC)c1`, the compound was called inactive in assay [3] and in [1].

For `N#CC(c1ccnc(OCc2ccc(CN3CCOCC3)cc2)n1)c1nc2ccccc2s1` (stereo not given), the outcome in assay [3] and in [1] was inactive.
